In the OligoGym collection one finds sensor-assay potency score (higher = more potent) data, which are given here for 20 sequences.
Further: reference of the scale not given here.

The first experiment deals with RBFOX1. Put plainly: pooled miR-30 sensor sort-seq; sequence = guide strand. The settings on record: shRNA.
For TTTAATATCCAACTGATCTTAC, the sensor-assay potency score (higher = more potent) was -0.633.

With TTCTAGAACTTAACAACTCCAC, the sensor-assay potency score (higher = more potent) is -0.286.

For TATTTGTCATTACACGTGCTGT, the sensor-assay potency score (higher = more potent) was -1.1.

Regarding TTTTTATTCATTATCTAGCATC, the sensor-assay potency score (higher = more potent) was -0.945.

The sequence TTATTCATTATCTAGCATCTGT yielded a sensor-assay potency score (higher = more potent) of 0.299.

For the sequence TACACATGAGGACTTAACCTAT, the sensor-assay potency score (higher = more potent) was -0.971.

In the case of TTTTATTTGTCATTACACGTGC, the sensor-assay potency score (higher = more potent) came to 0.123.

TTATTTGTCATTACACGTGCTG yielded a sensor-assay potency score (higher = more potent) of 0.199.

The next experiment deals with RBM12B. The experiment is described as above. The following applies: shRNA.
On to TTTTTGTGAAACATGTCCGGGC, for which the sensor-assay potency score (higher = more potent) worked out at 0.0214.

Regarding ATTTTTGTGAAACATGTCCGGG, the sensor-assay potency score (higher = more potent) is -0.845.

In the case of TAAGTCTTAATAACACCTCTGT, the sensor-assay potency score (higher = more potent) was found to be 0.203.

With TAGATCTTTAATAGCAGCCATA, the sensor-assay potency score (higher = more potent) is -1.64.

TAATTGAAGAGCCATATCCAGA: the sensor-assay potency score (higher = more potent) was -1.22.

Consider TTATACTGTATCGAAACTGAAT, for which the sensor-assay potency score (higher = more potent) was -1.19.

Turning to TATGACATTTAAGACCTCCTGA, the sensor-assay potency score (higher = more potent) amounted to 0.971.

TAGTCTTCTGCATTTCTGCCTT: the sensor-assay potency score (higher = more potent) is -0.412.

The sequence TATCTCTCTCTAGTGACCCTGA came in with a sensor-assay potency score (higher = more potent) of 0.0397.

Consider TTAAGTGAACATAAAATCCAAG, for which the sensor-assay potency score (higher = more potent) was -0.9.

On to TAAGTCTTGAAGATTACCGATG, for which the sensor-assay potency score (higher = more potent) is -1.18.

On to TAATAGGAGTTACTCTACCTGA, for which the sensor-assay potency score (higher = more potent) is -0.42.
